Source: PubChem BioAssay (NCI)
The panel holds about 83,000 compounds, 20% with a hit somewhere; the sample as a whole holds those more often.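 Single-concentration screen, 48 h exposure, 96-well plates. Endpoint: percent growth. Below 10 = active.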 A number with no mark means an inactive call. Calls of active or inactive are those of the source.

Columns and labels:
Experiment in all cases: NCI-60 one-dose screen, 48 h (100 = growth as untreated, 0 = no growth, -100 = all killed)
Conditions in all cases: 10 µM unless noted
[1] = system: NCI-H23 lung
[2] = system: NCI-H226 lung
[3] = system: NCI-H322M lung
[4] = system: HOP-62 NSCLC
[5] = system: NCI-H460 lung
[6] = system: HOP-92 NSCLC
[7] = system: NCI-H522 lung
[8] = system: A549/ATCC NSCLC
[9] = system: 786-0 renal
[10] = system: COLO 205 colon
[11] = system: DU-145 prostate
[12] = system: K-562 leukemia
[13] = system: MALME-3M melanoma
[14] = system: MDA-MB-231 breast
[15] = system: RXF 393 renal
[16] = system: SF-268 CNS
[17] = system: SF-295 CNS
[18] = system: SF-539 CNS
[19] = system: UACC-257 melanoma
[20] = system: M14 melanoma

SMILES | growth [1] | growth [2] [%] | growth [3] [%] | growth [4] [%] | growth [5] | growth [6] | growth [7] | growth [8] | growth [9] | growth [10] | growth [11] | growth [12] | growth [13] | growth [14] | growth [15] | growth [16] [%] | growth [17] | growth [18] | growth [19] | growth [20]
NC(=O)CSc1oc(-c2ccccc2)nc1S(=O)(=O)c1ccc(Br)cc1 | 79.8% | 54.7 | 89.8 | 73.9 | 71.6% | 5.26% (active) | 70.1% | 74.5% | 25.9% | 107% | 85.6% | 91.7% | 59.4% | 52.7% | 46.5% | 72.6 | 80.7% | 45.7% | 84.7% | 83.5%
O=CN1N=C(c2cccc(Nc3ccnc4cc(Cl)ccc34)c2)CC1c1ccccc1 (stereo not given) | 4.34% (active) | 38.3 | 71.8 | 37.2 | 7.29% (active) | 18.9% | -25.8% (active) | 21.3% | 18.9% | -40.9% (active) | 6.74% (active) | 18.3% | 53.2% | 7.27% (active) | -5.98% (active) | 36.9 | 2.56% (active) | -7.47% (active) | 66.9% | 23.6%
O=C(Nc1cccc(-c2ccc(N3CCOCC3)nn2)c1)Nc1cccc(C(F)(F)F)c1 | 70.4% | 61.8 | 89.6 | 76.8 | 79.1% | 58.6% | 46.4% | 56.4% | 92.1% | 81% | 80.5% | 46.1% | 89.5% | 80.1% | 81.5% | 91.2 | 52% | 89.1% | 69.7% | 63.1%
COC(=O)[C@]12CCC(C)(C)C[C@H]1[C@H]1/C(=N/OCCc3nn[nH]n3)C[C@@H]3[C@@]4(C)CC[C@H](OC(C)=O)C(C)(C)[C@@H]4CC[C@@]3(C)[C@]1(C)CC2 | 28.4% | 33.3 | 64.6 | 34 | 9.64% (active) | 49.9% | 38.3% | 36.8% | 51.9% | 41.4% | 53.8% | 24.5% | 40.4% | 48.5% | 70.1% | 45.5 | 25% | 44.7% | 16.5% | 48.4%
Cc1c[n+](Cc2ccc3ccccc3c2)cn1Cc1ccc2ccccc2c1 | 27.7% | 31.8 | 65.7 | 33.2 | 21.9% | -20.9% (active) | -17.9% (active) | 60.5% | 41% | -78.7% (active) | 37.1% | 8.82% (active) | 0.847% (active) | -8.23% (active) | 2.91% (active) | 24.3 | 45.5% | 33.1% | -26.1% (active) | -15.5% (active)
C=C(C)[C@@H]1CCC[C@]2(COS(=O)(=O)c3ccc(C)cc3)CC[C@]3(C)[C@@H](CC[C@@H]4[C@@]5(C)CCCNC(C)(C)[C@@H]5CC[C@]43C)[C@@H]12 | 25.7% | 82.1 | 39.7 | 69 | -49.1% (active) | 19% | -41% (active) | -12% (active) | -77.5% (active) | -86.1% (active) | 0.903% (active) | -33.4% (active) | 4.1% (active) | -10.3% (active) | -79.9% (active) | 48.2 | -11.5% (active) | 71.9% | 58.5% | -20.6% (active)
COc1cc(OC)c(NC(=O)c2cc3ccccc3cc2O)cc1Cl | 10.7% | 77 | 40.2 | 68.2 | 11.2% | -31.2% (active) | -19.9% (active) | 32.1% | 27.4% | 66.6% | 46.4% | 23.4% | 19.5% | 70.4% | 120% | 51.2 | 53.3% | 52.9% | 59.8% | 42.1%
Clc1ccc(/C=N\N=C\c2ccc(Cl)c(Cl)c2)cc1Cl | 84.9% | 104 | 102 | 95.8 | 47.1% | 88.6% | 77.4% | 87.2% | 97.3% | 90.8% | 3.88% (active) | 88.8% | 125% | 80.6% | 79.3% | 91.9 | 81.1% | 102% | 106% | 88.6%
